Laboratory results published in PubChem BioAssay (Tox21).
Inconclusive results are not listed. Where a call stands in place of a potency, no number is given. Calls of active or inactive are those of the source. The call rests on the fitted dose curve; in most records, active means well fitted cell-killing curve with a large enough effect in the repeat runs; inconclusive means weak or mixed curves, or effect the other way; inactive means flat fitted curve, though single readings scatter.

Assay: Human pregnane X receptor (PXR) small molecule agonists, qHTS cell viability counter screen (AID 1346977); further: nearly all actives have a fitted effect of over 50% in size
Conditions: PXR-Luc HepG2 viability, CellTiter-Fluor, 24 h; series mostly up to 92.4 µM
From the text: U.S. Tox21 Program National Center for Advancing Translational Sciences [NCATS] NIH Chemical Genomics Center [NCGC] U.S. Environmental Protection Agency [EPA] National Institutes of Environmental Health Sciences [NIEHS] National Toxicology Program [NTP] U.S. Food and Drug Administration [FDA] Tox21 Assay Overview: The human pregnane X receptor (hPXR) regulates the expression of several drug metabolizing enzymes and induction of these proteins is a major mechanism for developing drug resistance in cancer. One such key enzyme catalyzing the drug metabolism is cytochrome P450 3A4 (CYP3A4). Changes in CYP3A4 expression affect drug metabolism, thereby reducing the therapeutic efficacy and altering toxicological response to a drug and which finally causes adverse drug interaction. To screen Tox21 libraries for compounds that activate hPXR-mediated CYP3A4 gene expression, PXR-Luc HepG2 cells were used. Also cytotoxicity of the compounds was tested in parallel by measuring the cell viability using CellTiter-Fluor assay system in the same wells.
Tox21 Assay Protocol Summary: PXR-Luc HepG2 cells were dispensed at 2,000 per well in 5uL of assay medium containing 5% charcoal-stripped FBS into white solid bottom 1536-well plates (Corning Life Sciences, Corning, NY) using a Multidrop Combi (Thermo Scientific, Waltham, MA) dispenser. The assay plates were incubated at 37 C and 5% CO2 for 5hr, and then 23nL of compounds dissolved in DMSO and positive control were transferred using a Pintool station (Wako, San Diego, CA). The assay plates were incubated at 37C and 5% CO2 for 24hr. For cytotoxicity read, after 23hr incubation at 37C, 1uL CellTiter-Fluor reagent (Promega Corporation, Madison, WI) was added to each well of the assay plates using Flying Reagent Dispenser (FRD, Aurora Discovery, San Diego, CA). After 1hr incubation at 37C and 5% CO2, the fluorescence signal was quantified using a ViewLux plate reader (PerkinElmer, Shelton, CT).
Potency means the concentration at half of the fitted maximal effect.

| Structure (SMILES) | Potency |
| --- | --- |
| CNC(C)Cc1ccccc1OC (stereo not given) | inactive |
| c1ccc(CN2CCNCC2)cc1 | inactive |
| COC1=CC(=O)O[C@@H](CCc2ccccc2)C1 | inactive |
| NC(=O)CI | inactive |
| CCCCNP(N)(N)=S | inactive |
| C[C@]12CC[C@H]3[C@@H](CCC4=CC(=O)CC[C@@H]43)[C@@H]1CC[C@@H]2OC(=O)CCC1CCCCC1 | inactive |
| CCOC(=O)COc1cc(-c2nn(C)c(OC(F)F)c2Cl)c(F)cc1Cl | inactive |
| C[C@@H]1CC[C@H]2[C@@H](C)C(=O)O[C@@H]3O[C@@]4(C)CC[C@@H]1[C@]32OO4 | inactive |
| ClP(Cl)(Cl)(Cl)Cl | inactive |
| N#Cc1cc(I)c(O)c(I)c1 | 43.3 µM (active) |
| CC(C)(OO)c1ccccc1 | inactive |
| C=COC(C)=O | inactive |
| CCOP(O)OCC | inactive |
| COc1nn(CSP(=S)(OC)OC)c(=O)s1 | inactive |
| CC(=O)[C@H]1CC[C@H]2[C@@H]3CC[C@H]4C[C@](C)(O)CC[C@]4(C)[C@H]3CC[C@]12C | inactive |
| O=C(CBr)OCc1ccccc1 | inactive |
| COC(=O)c1cncn1C(C)c1ccccc1 (stereo not given) | inactive |
| CCOC(=O)CBr | inactive |
| IC(I)=C(I)I | 17.2 µM (active) |
| O=C(O)C(F)(F)C(F)(F)C(F)(F)C(F)(F)C(F)(F)C(F)(F)C(F)(F)C(F)(F)C(F)(F)F | inactive |

| Structure (SMILES) | Potency |
| --- | --- |
| CC(C)=CCOc1c2occc2cc2ccc(=O)oc12 | inactive |
| CCN(C)N=O | inactive |
| O=Cc1ccc(Cl)cc1Cl | inactive |
| C[N+](C)(C)CCCl | inactive |
| Clc1cc(Cl)c(Cl)c(Cl)c1 | inactive |
| CC(Cl)Cl | inactive |
| OCCCBr | inactive |
| Cc1ccc(-c2c(Cl)nc(C#N)n2S(=O)(=O)N(C)C)cc1 | 43.2 µM (active) |
| C/C(=C\c1ccccc1)[N+](=O)[O-] | 43.3 µM (active) |
| CCC(Cl)CCl (stereo not given) | inactive |
| CCCCCC[N+](=O)[O-] | inactive |
| CCOP(=S)(OCC)Oc1cc(Cl)c(Br)cc1Cl | inactive |
| CC[C@H]1C[C@H]2[C@@H]3CCC4=CC(=O)CC[C@@H]4[C@H]3CC[C@]2(C)[C@H]1O | inactive |
| CCCCC(CC)COP(=O)(Oc1ccccc1)Oc1ccccc1 (stereo not given) | inactive |
| CCBr | inactive |
| COc1nn(C(=O)NS(=O)(=O)c2ccccc2OC(F)(F)F)c(=O)n1C | inactive |
| O=[Se]=O | 24.2 µM (active) |
| C=CC(=O)OCC(C)O (stereo not given) | inactive |
| C=CC(C)=O | inactive |
| Cc1cc(=O)[nH]o1 | inactive |
